# Giardia killer: Giardia lamblia killing. Giardia lamblia trophozoite viability. activity change, % at 7.66 µM, hits read low. 0.15% of 340,000 active. AID 540267; in the data active means activity change below about -80%; inconclusive means between about -30% and that limit;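 further: parasites exposed to compound for two days anaerobically before the ATP read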
#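 Giardia trophozoites, 100 cells per well, were exposed to compounds for 48 hrs at 37 deg C under anaerobic conditions; viability was then read as ATP content by bioluminescence after 15-30 min at room temperature.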
# FBPA coupling cs: inhibits coupling enzyme system, counter-screen for aldolase hits; coupling enzyme system counterscreen, AmpLite Red fluorescence; activity change, negative = inhibition, % at 58.2 µM, hits read low; 0.67% of 290,000 active; in the data active means activity change below about -30%
#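 Fluorescence at 525 nm excitation and 598 nm emission measured inhibition of the coupled detection system without aldolase. Compounds (at 57.5 uM final) were preincubated 10 min at room temperature with coupling enzyme reagent before a 20 min substrate/AmpLite Red step.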
# ELG1 DNA repair: ELG1-dependent DNA repair inhibition; HEK293T ELG1-luciferase reporter, luminescence, 16 h; DNA damage induced by 5-fluorouridine; Potency, µM (highest dose often 46.1 µM), for the others: top-dose activity change, negative = inhibition, most hits filed as inhibitors; 2.3% of 330,000 active; AID 504467; further: potency means the concentration at half of the fitted maximal effect; nearly all actives have a fitted effect of over 55% in size
#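 Overnight (16 hr) co-exposure of 2,000 cells/well to 5-fluorouridine and compound at 37 °C preceded detection. Luciferase was quantified via ONE-Glo luminescence; loss of signal denotes inhibition.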
# Sfp inh: blocks B. subtilis Sfp PPTase activity; Potency, µM, for the others: largest response in the series, negative = inhibition, actives largely listed as inhibitors; Biochemical Sfp PPTase activity, qHTS; Q9F4F7; 3.5% of 310,000 active;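 further: the enzyme is Sfp with the accession as filed and its product quenches rhodamine fluorescence; potency means the concentration at half of the fitted maximal effect; 0% = enzyme reaction without inhibitor and -100% = no enzyme wells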
#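 With Hepes-Na pH 7.6 buffer containing 10 mM MgCl2, Sfp (15 nM) modified BHQ-2-YbbR (12.5 uM) using rhodamine-CoA (5 uM). Two reads 30 minutes apart at 525/598 nm yielded each well's rate.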
# Numbers without * were called inactive; ? = inconclusive; . = no result given; ! = a repeat was not active. This is a sample that favours compounds with a hit; in the whole collection about 5.5% have one here. Unless noted, the call rests on the fitted dose curve; in most records, active means well fitted curve in the direction sought with a large enough effect; inconclusive means small, poorly fitted or top-dose-only effect, or another doubt; inactive means no such curve, though single readings can be large; an effect the other way counts as inactive or inconclusive. Unless noted, on the % scale 0 is the no-effect control and ±100 the full control effect.
SMILES,Giardia killer,FBPA coupling cs,ELG1 DNA repair,Sfp inh
Cc1sc2nc(CN3CCOCC3)[nH]c(=S)c2c1C,-9.1,-17.4,-13.4%,8.91µM*
Cc1ccc(-c2c(C(=O)N/N=C/c3ccc(C)o3)nnn2-c2nonc2N)cc1,-16.3,.,1.0%,50.1µM*
Fc1ccc(F)c(C2=NNC(=NCC3CCCO3)SC2)c1 (stereo not given),6.6,-12.4,2.6%,44.7µM*
O=C(Oc1cccc(Nc2ncnc3ccccc23)c1)c1cccnc1,-1.0,-3.4,9.3%,-2.3%
Cc1ccccc1C(=O)N1CCN(CCNC(=O)C(=O)Nc2ccc(Br)cc2)CC1,-21.1,1.0,20.6µM*,-2.2%
O=C(O)/C=C/c1ccc(O)c(O)c1,-13.5,-30.4*!,3.7%,56.2µM*!
CCn1c2ccccc2c2nnc(SCc3ccccc3)nc21,3.8,1.7,-2.5%,-12.0%
C=CCn1c(SCc2nc3sc(C(=O)O)c(C)c3c(=O)[nH]2)nnc1-c1ccccc1,11.7,4.8,11.2%,11.8%
NS(=O)(=O)c1ccc(CNC(=O)c2ccc(NS(=O)(=O)c3cccs3)cc2)cc1,10.0,.,?,.
O=C1C(=O)c2ncccc2-c2cccnc21,.,.,.,0.631µM*
CCN(CC)S(=O)(=O)c1cc(NC(=O)CCCOc2ccc(C(C)=O)cc2)ccc1C,15.6,3.2,16.4µM*,8.2%
S=C(NC1CCCC1)N1CCN(C/C=C/c2ccccc2)CC1,16.8,-2.9,18.3µM*,12.2%
CCN(CC)S(=O)(=O)c1ccc(N2CCOCC2)c(NC(=O)c2ccc3c(c2)OCCO3)c1,-1.1,.,?,.
CC(=O)c1ccc(CCCCc2ccc(C(C)=O)cc2)cc1,15.5,.,.,.
Oc1ccc2c(c1)C1CCCC1(N1CCOCC1)O2 (stereo not given),6.7,-37.5*,10.3%,50.1µM*
O=C1COc2ccc(NC(=O)c3ccccc3C(=O)O)cc2N1,-4.7,-0.1,-4.7%,79.4µM*
O=C1c2ccccc2-c2onc3ccc(N4CCCC4)c1c23,28.1,-49.9*,?,39.8µM*
Cc1ccc(OCC(=O)N/N=C/c2cccc3cccnc23)cc1,-7.1,.,-26.0%,-9.3%
O=C1ON=C(c2ccccc2)/C1=C/c1ccco1,21.7,-0.3,?,50.1µM*
CCCCn1c(SCC(=O)NC(=O)Cc2ccccc2)nc2ccccc2c1=O,-11.7,.,0.3%,.
CC(=O)c1ccc(OCCCC(=O)Nc2ccc(Cl)c(S(=O)(=O)N3CCOCC3)c2)cc1,1.7,.,.,.
Cc1onc(-c2ccccc2)c1C(=O)NC(=S)NNC(=O)c1ccco1,-17.9,7.5,23.1µM*,11.1%
CN=c1scc(-c2cccs2)n1/N=C/c1ccccc1O,?,-4.2,5.17µM*,-15.0%
CCOC(=O)N1CCN(C(=O)c2sc3nc(-c4ccc(F)cc4)cn3c2C)CC1,16.0,2.4,20.6µM*,1.5%
CCN(CC(=O)Nc1c(F)cccc1F)C(=O)C1CCCN(C(=O)c2ccc(Cl)cc2)C1 (stereo not given),0.3,.,7.9%,8.6%
SMILES,Giardia killer,FBPA coupling cs,ELG1 DNA repair,Sfp inh
CC(C)CCNC(=O)CC1Nc2c3ccccc3nc(=S)n2C1=O (stereo not given),-3.1,2.0,-13.8%,-16.1%
CCn1cc(/C=C/C(=O)Nc2ccn(Cc3c(F)c(F)cc(F)c3F)n2)cn1,8.6,1.2,-19.2%,28.2µM*
CCCn1c(N/N=C(C)\C=C\c2ccccc2)nc2c1c(=O)[nH]c(=O)n2C,.,1.0,-18.2%,39.8µM*
CCC(CC)NC(=O)CN1CCN(S(=O)(=O)c2cccs2)CC1,3.2,.,14.7%,.
Cc1cnc(C(=O)OCC(=O)N2C(C)CCCC2C)cn1 (stereo not given),3.1,.,-4.8%,.
COC(=O)/C=c1/sc2nc3ccccc3n2c1=O,-8.0,5.2,-0.3%,11.2µM*
CC/C(=C/c1sc2ccc(C)cc2[n+]1CCO)SC,4.7,-2.3,1.7%,28.2µM*
COc1ccc(CCn2c(N)c(C(=O)NCc3ccco3)c3nc4ccccc4nc32)cc1,2.6,-5.7,20.6µM*,?
O=C(O)C1CSC(c2coc3ccccc3c2=O)N1 (stereo not given),15.8,4.1,-1.4%,44.7µM*
Cc1ccc(-c2nnc(/C=C/c3ccccc3)o2)cc1,-14.8,0.3,?,-7.7%
CC1CCCCN1S(=O)(=O)c1ccc(C(=O)N(CCCN(C)C)c2nc3ccc(Br)cc3s2)cc1 (stereo not given),3.4,1.9,0.0%,50.1µM*
CC(C)CNC(=O)COC(=O)c1c2c(nc3ccccc13)/C(=C\c1cccs1)CC2,-10.1,.,.,.
N=c1c(C(=O)NCc2ccco2)cc2c(=O)n3ccccc3nc2n1Cc1ccc(Cl)cc1,17.4,-9.0,?,50.1µM*
COc1cc2nc(N3CCN(c4cc(C)ccc4C)CC3)nc(N)c2cc1OC,?,-3.4,?,79.4µM*
CCn1c(Cc2ccc(OC)cc2)nnc1SCC(=O)N1CCN(c2ccccc2)CC1,-1.9,3.7,?,10.0%
COc1ccc2c(c1)CC/C(=C\c1ccc(OC)c(Cn3nc(C)cc3C)c1)C2=O,-1.2,-1.1,?,35.5µM*
Cc1cccc(N=C2NC(=O)/C(=C/C=C/c3ccco3)S2)c1,9.0,-1.3,-25.3%,50.1µM*
N#Cc1cccc(NC(=O)N2CC[C@@]3(CCCNC3)C2)c1,.,2.9,.,79.4µM*
O=S1(=O)[C@H]2C[C@H](CO)O[C@@]2(CO)CN1Cc1ccc(-c2ccc(F)cc2)cc1,-3.2,.,?,.
NC(=S)N/N=C/c1ccc(-c2ccccc2)o1,9.8,-0.3,-2.3%,3.6%
COc1cccc(OC)c1NC(=O)CN1CCN(C)CC1,-14.4,1.6,3.4%,79.4µM*
Cc1ccc2c(c1)C1CC(C)(O2)N(c2cccc(C(=O)NC3CCN(Cc4ccccc4)CC3)c2)C(=O)N1 (stereo not given),0.3,0.1,0.0%,11.3%
Cc1noc(NS(=O)(=O)c2cccc3c(N(C)C)cccc23)c1C,.,4.9,.,50.1µM*
CC1(C(=O)CSc2n[nH]c(-c3ccccc3Cl)n2)CCC(=O)O1 (stereo not given),.,6.1,13.3%,50.1µM*
COc1cc(/C=C2/SC(=S)N(Cc3ccccc3)C2=O)ccc1OS(C)(=O)=O,-3.3,-2.1,-14.8%,4.0%
O=C(COc1ccc2cc(-c3ccccc3)c(=O)oc2c1)NCC1CCC(C(=O)O)CC1 (stereo not given),-10.7,0.5,?,18.8%
CC1=CC(C)(C)Nc2ccc(OC(=O)CN3C(=O)CCC3=O)cc21,-17.8,-31.8*,?,-5.8%
O=C(CSc1ccc(-c2ccco2)nn1)c1ccc(F)cc1,-6.3,0.5,?,31.6µM*
NCCc1ccc(O)c(O)c1,-23.1,-8.8,8.8%,79.4µM*!
N#Cc1c(SCC(=O)Nc2ccccc2C(F)(F)F)sc2c(O)cc(=O)[nH]c12,-19.4,0.7,3.6%,14.1µM*

# High-throughput results deposited in PubChem by National Center for Advancing Translational Sciences (NCATS).
